Test results: PubChem BioAssay
For some of these results: Measured potencies and affinities stand elsewhere. Calls of active or inactive are those of the source. Unless noted, no rule for the calls is given here.

Tests used:
[1] = antimalarial activity against Dd2 strain (AID 2302;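 active = growth inhibition above 50% at the single 2 µM test dose, taken to imply half-maximal potency below 2 µM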;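 also: 0% = DMSO untreated growth and 100% = chloroquine plus artemisinin killed control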); settings: P. falciparum Dd2 in RBCs, LDH growth readout, 72 h; at 2 µM; stronger effect = higher value
[2] = HepG2 cytotoxicity, primary screen, cytotoxicity control for P. falciparum antimalarial project, cell-based, ATP luminescence (AID 2303;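 active = inhibition above 50%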;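 also: 0% = DMSO wells and 100% = digitonin-killed cells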); settings: HepG2 viability, 24-48 h, at 10 µM, stronger effect = higher value
[3] = target: L-lactate dehydrogenase (Plasmodium falciparum (isolate CDC / Honduras)) (UniProt Q27743); experiment: PfLDH activity inhibition – cell lysate, 3D7 strain, counter-screen for P. falciparum growth inhibition project (AID 2304);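 also: 0% = vehicle and 100% = reference inhibitor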; settings: P. falciparum 3D7 crude extract, LDH APAD/NBT absorbance; at 2 µM; stronger effect = higher value
[4] = inhibition of 3D7 malaria parasite growth – strain 3D7 (AID 2306);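 also: 0% = DMSO wells and 100% = chloroquine plus artemisinin control wells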; settings: P. falciparum 3D7 erythrocytic growth, LDH absorbance, 72 h; at 2 µM; stronger effect = higher value
[5] = target: Calcium-dependent protein kinase 1 (Plasmodium falciparum (isolate 3D7)) (UniProt P62344); experiment: PfCDPK1 kinase inhibitors, biochemical, TCAMS library (AID 1159585; cut-off not given, nearly all actives have IC50 up to about 0.98 µM;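 also: inhibitors leave more ATP so luminescence rises with inhibition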); settings: recombinant PfCDPK1, Kinase-Glo ATP depletion luminescence
[6] = target: Plasmodium falciparum protein kinase 6 (PK6, PF3D7_1337100) (UniProt Q8IDW1); experiment: PfPK6 kinase inhibitors, biochemical, TCAMS library (AID 1159586); settings: recombinant PfPK6, Kinase-Glo ATP depletion luminescence
[7] = target: Protein kinase 7 (PK7), Plasmodium falciparum 3D7 (PF3D7_0213400) (UniProt Q7YTF7); experiment: inhibition of Plasmodium PK7 catalytic activity – biochemical, TCAMS antimalarial set, Kinase-Glo luminescence (AID 1159587); settings: recombinant PfPK7, Kinase-Glo ATP depletion luminescence
[8] = target: Calcium-dependent protein kinase 4 (Plasmodium falciparum (isolate 3D7)) (UniProt Q8IBS5); experiment: PfCDPK4 kinase inhibitors, biochemical, TCAMS library (AID 1159588; cut-off not given, nearly all actives have IC50 up to about 0.91 µM); settings: recombinant PfCDPK4, Kinase-Glo ATP depletion luminescence
Calcium-dependent protein kinase 4 (Plasmodium falciparum (isolate 3D7)), sequence (Q8IBS5 whole entry, looked up): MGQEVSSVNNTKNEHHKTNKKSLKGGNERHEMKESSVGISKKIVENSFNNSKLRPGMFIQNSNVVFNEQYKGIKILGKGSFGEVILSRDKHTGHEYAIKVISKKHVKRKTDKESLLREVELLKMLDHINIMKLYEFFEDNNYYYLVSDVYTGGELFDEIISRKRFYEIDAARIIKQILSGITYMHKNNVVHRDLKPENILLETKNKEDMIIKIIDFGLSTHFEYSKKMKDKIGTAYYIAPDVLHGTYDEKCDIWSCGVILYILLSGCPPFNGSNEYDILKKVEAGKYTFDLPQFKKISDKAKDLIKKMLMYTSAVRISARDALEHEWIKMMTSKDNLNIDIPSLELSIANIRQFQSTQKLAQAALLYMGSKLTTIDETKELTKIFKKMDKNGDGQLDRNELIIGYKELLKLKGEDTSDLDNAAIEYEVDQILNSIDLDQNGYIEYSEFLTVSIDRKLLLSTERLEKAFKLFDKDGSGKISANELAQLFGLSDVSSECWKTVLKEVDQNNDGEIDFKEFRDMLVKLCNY

L-lactate dehydrogenase (Plasmodium falciparum (isolate CDC / Honduras)), sequence (Q27743 whole entry, looked up): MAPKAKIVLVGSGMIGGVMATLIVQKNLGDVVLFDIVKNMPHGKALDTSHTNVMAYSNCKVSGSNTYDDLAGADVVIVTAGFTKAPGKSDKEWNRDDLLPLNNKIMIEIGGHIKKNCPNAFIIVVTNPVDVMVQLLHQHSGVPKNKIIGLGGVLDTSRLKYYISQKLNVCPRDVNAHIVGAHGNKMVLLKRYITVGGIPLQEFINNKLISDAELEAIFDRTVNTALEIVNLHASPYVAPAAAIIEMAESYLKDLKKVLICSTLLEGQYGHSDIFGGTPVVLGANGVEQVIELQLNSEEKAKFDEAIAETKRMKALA
Calcium-dependent protein kinase 1 (Plasmodium falciparum (isolate 3D7)), sequence (P62344 whole entry, looked up): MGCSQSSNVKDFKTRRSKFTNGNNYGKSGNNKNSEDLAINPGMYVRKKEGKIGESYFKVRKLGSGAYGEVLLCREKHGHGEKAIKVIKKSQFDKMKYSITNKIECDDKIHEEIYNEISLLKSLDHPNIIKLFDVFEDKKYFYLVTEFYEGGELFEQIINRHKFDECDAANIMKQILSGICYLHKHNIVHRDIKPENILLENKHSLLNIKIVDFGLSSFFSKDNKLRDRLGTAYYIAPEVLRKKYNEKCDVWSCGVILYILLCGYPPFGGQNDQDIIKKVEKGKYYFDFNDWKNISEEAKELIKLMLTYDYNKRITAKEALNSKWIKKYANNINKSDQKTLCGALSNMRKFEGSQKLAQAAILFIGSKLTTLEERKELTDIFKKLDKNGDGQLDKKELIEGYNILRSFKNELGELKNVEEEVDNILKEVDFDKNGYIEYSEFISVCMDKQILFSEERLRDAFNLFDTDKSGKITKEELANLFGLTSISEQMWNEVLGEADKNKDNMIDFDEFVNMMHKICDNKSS
Protein kinase 7 (PK7), Plasmodium falciparum 3D7 (PF3D7_0213400), sequence (Q7YTF7 1-343): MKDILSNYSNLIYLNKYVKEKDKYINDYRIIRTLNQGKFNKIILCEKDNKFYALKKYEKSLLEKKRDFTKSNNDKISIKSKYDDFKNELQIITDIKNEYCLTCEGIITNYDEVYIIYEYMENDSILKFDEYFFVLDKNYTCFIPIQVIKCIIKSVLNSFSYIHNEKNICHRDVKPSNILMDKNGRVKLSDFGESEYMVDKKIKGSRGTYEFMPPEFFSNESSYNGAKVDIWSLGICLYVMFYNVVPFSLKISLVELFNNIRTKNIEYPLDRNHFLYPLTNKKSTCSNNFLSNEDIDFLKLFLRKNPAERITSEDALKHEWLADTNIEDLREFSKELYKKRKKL
Plasmodium falciparum protein kinase 6 (PK6, PF3D7_1337100), sequence (Q8IDW1 1-305): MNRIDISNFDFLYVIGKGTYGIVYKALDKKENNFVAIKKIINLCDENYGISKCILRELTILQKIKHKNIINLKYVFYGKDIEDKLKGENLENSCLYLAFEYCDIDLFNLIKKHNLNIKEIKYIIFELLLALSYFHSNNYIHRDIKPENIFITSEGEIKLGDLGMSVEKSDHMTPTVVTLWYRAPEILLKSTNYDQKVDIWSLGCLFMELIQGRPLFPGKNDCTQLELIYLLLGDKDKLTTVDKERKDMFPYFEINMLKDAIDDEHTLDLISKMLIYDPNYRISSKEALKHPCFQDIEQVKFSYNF

C[C@H](Cc1ccc(C[C@@H](C)NC[C@H](O)c2cccc(Cl)c2)cc1)NC[C@H](O)COc1ccccc1
active: growth inhibition [1] 60% | inhibition [2] 99% | growth inhibition [4] 96%
inactive: inhibition [3] -2% | outcome [5] | outcome [6] | outcome [7] | outcome [8]

CN1CCN(c2ccnc3ccc(NC(=O)Nc4cccc5ccccc45)cc23)CC1
active: growth inhibition [1] 96% | growth inhibition [4] 101%
inactive: inhibition [2] -3% | inhibition [3] 1% | outcome [5] | outcome [6] | outcome [7] | outcome [8]

COc1ccc(C(=O)CCC(=O)N(CCSC(C)(C)C)Cc2ccc(-c3ccc(CNCCc4ccc(S(C)(=O)=O)cc4)cn3)cc2)cc1F
active: growth inhibition [4] 98%
inactive: growth inhibition [1] 42% | inhibition [2] 9% | inhibition [3] -3% | outcome [5] | outcome [6] | outcome [7] | outcome [8]

O=C(CSc1nccn1C1CCCC1)Nc1cc(C(F)(F)F)ccc1Cl
active: growth inhibition [1] 94% | growth inhibition [4] 96%
inactive: inhibition [2] -4% | inhibition [3] -2% | outcome [5] | outcome [6] | outcome [7] | outcome [8]

CCN(CC)S(=O)(=O)n1ncc2c3c(N)nc(N)nc3ccc21
inactive: growth inhibition [1] 16% | inhibition [3] 3% | outcome [5] | outcome [6] | outcome [7] | outcome [8]
active: inhibition [2] 67% | growth inhibition [4] 93%

CN(Cc1ccc(C#N)cc1)C1CCN(c2cc(NC(=O)c3cccc(F)c3)ccn2)CC1
active: growth inhibition [4] 83%
inactive: growth inhibition [1] -9% | inhibition [2] 9% | inhibition [3] -2% | outcome [5] | outcome [6] | outcome [7] | outcome [8]

C[C@H](NC(=O)[C@H](CCCCNC(=O)OC(C)(C)C)NC(=O)OC(C)(C)c1ccc(-c2ccccc2)cc1)C(=O)OCc1ccccc1
active: growth inhibition [4] 97%
inactive: growth inhibition [1] 1% | inhibition [2] 4% | inhibition [3] -7% | outcome [5] | outcome [6] | outcome [7] | outcome [8]

Nc1ncc(-c2ccc(Cl)c(Cl)c2)c(N)n1
inactive: growth inhibition [1] -2% | inhibition [3] -2% | outcome [5] | outcome [6] | outcome [7] | outcome [8]
active: inhibition [2] 65% | growth inhibition [4] 94%

COc1cccc(CN2Cc3ccccc3OC3(CCN(Cc4c[nH]c5cnccc45)CC3)C2)c1
inactive: inhibition [2] 39% | inhibition [3] -3% | outcome [5] | outcome [6] | outcome [7] | outcome [8]
active: growth inhibition [1] 83% | growth inhibition [4] 83%

Fc1cccc(COc2ccc(Nc3ncnc4sc(C#C[C@H]5CCCN5)cc34)cc2F)c1
inactive: growth inhibition [1] 17% | inhibition [2] 13% | inhibition [3] 5% | outcome [5] | outcome [6] | outcome [7] | outcome [8]
active: growth inhibition [4] 98%

CC(C)NCc1cccc(-c2ccc(NS(=O)(=O)c3cccc4cccnc34)cc2)c1
active: growth inhibition [4] 90%
inactive: growth inhibition [1] 10% | inhibition [2] 21% | inhibition [3] 5% | outcome [5] | outcome [6] | outcome [7] | outcome [8]

Cc1ccc(Nc2nc(C)cc(Nc3cccc(C#N)c3)n2)cc1
active: growth inhibition [1] 96% | growth inhibition [4] 101%
inactive: inhibition [2] 14% | inhibition [3] 4% | outcome [5] | outcome [6] | outcome [7] | outcome [8]

Cc1ccc(Oc2ccccc2NC(=O)CCc2nc3ccccc3c(=O)[nH]2)cc1
active: growth inhibition [1] 99% | growth inhibition [4] 100%
inactive: inhibition [2] 3% | inhibition [3] -3% | outcome [5] | outcome [6] | outcome [7] | outcome [8]

O=C(/C=C/c1cc(C(F)(F)F)ccc1F)NCCCCCN1CCC(c2c[nH]c3ccccc23)CC1
inactive: growth inhibition [1] 4% | inhibition [2] 39% | inhibition [3] -1% | outcome [5] | outcome [6] | outcome [7] | outcome [8]
active: growth inhibition [4] 88%

CCCCCCNCc1c(O)ccc2c(CNCCCCCC)c(O)ccc12
inactive: inhibition [2] 22% | inhibition [3] -1% | outcome [5] | outcome [6] | outcome [7] | outcome [8]
active: growth inhibition [1] 100% | growth inhibition [4] 102%

C=CCN1C(=O)C(C(C)=O)=C(O)C1c1ccccc1 (stereo not drawn)
active: growth inhibition [1] 97% | growth inhibition [4] 93%
inactive: inhibition [2] 41% | inhibition [3] -4% | outcome [5] | outcome [6] | outcome [7] | outcome [8]

COc1cc2c(cc1COc1ccccc1)CCN1Cc3cc(OC)c(OC)cc3CC21 (stereo not drawn)
active: growth inhibition [1] 84% | growth inhibition [4] 99%
inactive: inhibition [2] -1% | inhibition [3] 2% | outcome [5] | outcome [6] | outcome [7] | outcome [8]

Cc1cc(C)cc(Oc2c(C(F)(F)F)oc3c(CN4CC(C)OC(C)C4)c(O)ccc3c2=O)c1 (stereo not drawn)
active: growth inhibition [1] 54% | growth inhibition [4] 89%
inactive: inhibition [2] 5% | inhibition [3] 1% | outcome [5] | outcome [6] | outcome [7] | outcome [8]

COc1ccc(C2CC(c3cccs3)=NN2C(=O)c2ccccc2)cc1OC (stereo not drawn)
active: growth inhibition [1] 83% | growth inhibition [4] 99%
inactive: inhibition [2] 5% | inhibition [3] 5% | outcome [5] | outcome [6] | outcome [7] | outcome [8]

O=C(NCc1ccc(C(=O)NC2CCCCCC2)cc1)c1ccc(O)c(-c2ccc(Cl)c(Cl)c2)c1
active: growth inhibition [4] 83%
inactive: growth inhibition [1] 21% | inhibition [2] -1% | inhibition [3] -3% | outcome [5] | outcome [6] | outcome [7] | outcome [8]

CCCCNC(=O)[C@@H]1CCCN1C(=O)c1ccc(O)c(-c2ccc(Cl)c(Cl)c2)c1
active: growth inhibition [1] 92% | growth inhibition [4] 98%
inactive: inhibition [2] -1% | inhibition [3] -1% | outcome [5] | outcome [6] | outcome [7] | outcome [8]

NC1=NC(C=Cc2ccccc2)N(OCCCCCCON2C(N)=NC(N)=NC2C=Cc2ccccc2)C(N)=N1 (stereo not drawn)
inactive: inhibition [2] 17% | inhibition [3] 3% | outcome [5] | outcome [6] | outcome [7] | outcome [8]
active: growth inhibition [1] 94% | growth inhibition [4] 97%

COc1ccc2ncc(F)c(CCN3C[C@H](CNCc4ccc5c(c4)OCCO5)[C@H](O)C3)c2n1
active: growth inhibition [4] 94%
inactive: growth inhibition [1] 35% | inhibition [2] 18% | inhibition [3] 7% | outcome [5] | outcome [6] | outcome [7] | outcome [8]

COc1cc(C(=O)NCCCN2CCN(c3cccc(Cl)c3)CC2)ccc1-c1nc2cc(Cl)c(F)cc2[nH]1
active: growth inhibition [1] 81% | growth inhibition [4] 100%
inactive: inhibition [2] 15% | inhibition [3] 0% | outcome [5] | outcome [6] | outcome [7] | outcome [8]

COCCCn1c(=N)c(C(=O)NCCc2ccc(OC)cc2)cc2c(=O)n3cccc(C)c3nc21
active: growth inhibition [4] 95%
inactive: growth inhibition [1] 33% | inhibition [2] 18% | inhibition [3] -1% | outcome [5] | outcome [6] | outcome [7] | outcome [8]

CC(C)=CCc1c(-c2ccc(O)cc2O)oc2c3c(cc(O)c2c1=O)OC(C)(C)C=C3
inactive: growth inhibition [1] 8% | inhibition [2] 1% | inhibition [3] 5% | outcome [5] | outcome [6] | outcome [7] | outcome [8]
active: growth inhibition [4] 89%

CC(C)CCN1CCC(Oc2ccc(NC(=O)c3ccccc3)cc2Cl)CC1
inactive: inhibition [2] 17% | inhibition [3] 5% | outcome [5] | outcome [6] | outcome [7] | outcome [8]
active: growth inhibition [1] 88% | growth inhibition [4] 87%

CN(C)c1ccc(-c2nnc(Sc3ccc(C#N)c([N+](=O)[O-])c3)n2Cc2ccco2)cc1
active: growth inhibition [1] 79% | growth inhibition [4] 95%
inactive: inhibition [2] 3% | inhibition [3] 3% | outcome [5] | outcome [6] | outcome [7] | outcome [8]

Cc1ccc(Nc2ccnc(Nc3ccc(F)c(Cl)c3)n2)cc1O
inactive: inhibition [2] 9% | inhibition [3] -4% | outcome [5] | outcome [6] | outcome [7] | outcome [8]
active: growth inhibition [1] 52% | growth inhibition [4] 101%

CCCNCc1ccc(-c2ccc(CN(Cc3cnc(C)cn3)C(=O)c3nn(-c4ccccc4)nc3C)cc2)nc1
active: growth inhibition [4] 99%
inactive: growth inhibition [1] 49% | inhibition [2] 22% | inhibition [3] 0% | outcome [5] | outcome [6] | outcome [7] | outcome [8]

COc1ccc(CNC2Cc3ccccc3C2)cc1-c1ccc(S(=O)(=O)NCc2cccnc2)s1
inactive: growth inhibition [1] 18% | inhibition [2] 49% | inhibition [3] 3% | outcome [5] | outcome [6] | outcome [7] | outcome [8]
active: growth inhibition [4] 91%

COc1cc(CCOc2c(C)nc(N)nc2N)cc(OC)c1OC
active: inhibition [2] 59% | growth inhibition [4] 93%
inactive: growth inhibition [1] -3% | inhibition [3] 4% | outcome [5] | outcome [6] | outcome [7] | outcome [8]

Cc1cc(NN=Cc2ccc(Cl)cc2)c2cc(C(F)(F)F)ccc2n1
active: growth inhibition [4] 91%
inactive: growth inhibition [1] 32% | inhibition [2] 0% | inhibition [3] -5% | outcome [5] | outcome [6] | outcome [7] | outcome [8]

COC(=O)c1ccc2c(-c3nc4ccc(OC)cc4[nH]3)c[nH]c2c1
inactive: growth inhibition [1] 31% | inhibition [2] 0% | inhibition [3] 5% | outcome [5] | outcome [6] | outcome [7] | outcome [8]
active: growth inhibition [4] 95%

COc1ccc2c(NN=CC=Cc3ccccc3)ccnc2c1
active: growth inhibition [1] 100% | growth inhibition [4] 100%
inactive: inhibition [2] 9% | inhibition [3] 4% | outcome [5] | outcome [6] | outcome [7] | outcome [8]

CNC(=O)c1cnc(Nc2ccc(N3CCN(C)CC3)cc2)nc1Nc1cccc(OC)c1
inactive: inhibition [2] 19% | inhibition [3] 5% | outcome [5] | outcome [6] | outcome [7] | outcome [8]
active: growth inhibition [1] 101% | growth inhibition [4] 100%

Cc1[nH]c(C)c(-c2ccc(-c3cccc(Cl)c3)nc2)c(=O)c1Cl
inactive: inhibition [2] 15% | inhibition [3] 0% | outcome [5] | outcome [6] | outcome [7] | outcome [8]
active: growth inhibition [1] 97% | growth inhibition [4] 97%

O=C(NC1CC1)c1ccc(N2CCC(Oc3ccc(F)cc3)CC2)nc1
active: growth inhibition [1] 79% | growth inhibition [4] 89%
inactive: inhibition [2] -2% | inhibition [3] -1% | outcome [5] | outcome [6] | outcome [7] | outcome [8]

CC(C)Oc1cc(-c2ccc(S(C)(=O)=O)cc2)nc(N(Cc2cccc(F)c2F)Cc2cccc(F)c2F)n1
active: growth inhibition [1] 99% | growth inhibition [4] 101%
inactive: inhibition [2] 10% | inhibition [3] 4% | outcome [5] | outcome [6] | outcome [7] | outcome [8]

OCCN1CCN(Cc2ccc(-c3cccc(-c4nc5ccc(F)cc5[nH]4)c3)cc2)CC1
active: growth inhibition [1] 61% | growth inhibition [4] 100%
inactive: inhibition [2] 21% | inhibition [3] -2% | outcome [5] | outcome [6] | outcome [7] | outcome [8]

Oc1ccc2ccccc2c1CNCCC1CCCCC1
inactive: inhibition [2] 16% | inhibition [3] 5% | outcome [5] | outcome [6] | outcome [7] | outcome [8]
active: growth inhibition [1] 99% | growth inhibition [4] 99%
